The source of these data is PubChem BioAssay.

Assay [1] is described as follows: antimalarial activity against Dd2 strain (AID 2302;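 active = growth inhibition above 50% at the single 2 µM test dose, taken to imply half-maximal potency below 2 µM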;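 note: 0% = DMSO untreated growth and 100% = chloroquine plus artemisinin killed control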). The note with it: P. falciparum Dd2 in RBCs, LDH growth readout, 72 h; at 2 µM; hits give high values.
A short description of assay [2]: HepG2 cytotoxicity, primary screen, cytotoxicity control for P. falciparum antimalarial project, cell-based, ATP luminescence (AID 2303;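 active = inhibition above 50%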;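 note: 0% = DMSO wells and 100% = digitonin-killed cells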). As to conditions: HepG2 viability, 24-48 h, at 10 µM, hits give high values.
For assay [3], the target named is L-lactate dehydrogenase (Plasmodium falciparum (isolate CDC / Honduras)) (UniProt Q27743). As to the kind of experiment: PfLDH activity inhibition – cell lysate, 3D7 strain, counter-screen for P. falciparum growth inhibition project (AID 2304).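 Note: 0% = vehicle and 100% = reference inhibitor.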 As to conditions: P. falciparum 3D7 crude extract, LDH APAD/NBT absorbance; at 2 µM; hits give high values. (In general: A counterscreen serves to expose hits that act by an unwanted route or on another target.)

Assay [4] is described as follows: inhibition of 3D7 malaria parasite growth – strain 3D7 (AID 2306).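 Note: 0% = DMSO wells and 100% = chloroquine plus artemisinin control wells.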 The note with it: P. falciparum 3D7 erythrocytic growth, LDH absorbance, 72 h; at 2 µM; hits give high values.
Assay [5] concerns the target Calcium-dependent protein kinase 1 (Plasmodium falciparum (isolate 3D7)) (UniProt P62344). Briefly: PfCDPK1 kinase inhibitors, biochemical, TCAMS library (AID 1159585; cut-off not given, nearly all actives have IC50 up to about 0.98 µM;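 note: inhibitors leave more ATP so luminescence rises with inhibition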). As to conditions: recombinant PfCDPK1, Kinase-Glo ATP depletion luminescence.
For assay [6], the target named is Plasmodium falciparum protein kinase 6 (PK6, PF3D7_1337100) (UniProt Q8IDW1). Briefly: PfPK6 kinase inhibitors, biochemical, TCAMS library (AID 1159586). The note with it: recombinant PfPK6, Kinase-Glo ATP depletion luminescence. Background: In Kinase-Glo more light means more ATP remaining.
Assay [7] has as its target Protein kinase 7 (PK7), Plasmodium falciparum 3D7 (PF3D7_0213400) (UniProt Q7YTF7). As to the kind of experiment: inhibition of Plasmodium PK7 catalytic activity – biochemical, TCAMS antimalarial set, Kinase-Glo luminescence (AID 1159587). As to conditions: recombinant PfPK7, Kinase-Glo ATP depletion luminescence.
For assay [8], the target named is Calcium-dependent protein kinase 4 (Plasmodium falciparum (isolate 3D7)) (UniProt Q8IBS5). Briefly: PfCDPK4 kinase inhibitors, biochemical, TCAMS library (AID 1159588; cut-off not given, nearly all actives have IC50 up to about 0.91 µM). As to conditions: recombinant PfCDPK4, Kinase-Glo ATP depletion luminescence.

A number with no mark means an inactive call. For some of these results: Results with a measured potency or affinity are listed apart. Calls of active or inactive are those of the source. Unless noted, the rule behind the calls is not given here.

Sequence of Calcium-dependent protein kinase 4 (Plasmodium falciparum (isolate 3D7)) (Q8IBS5 whole entry, looked up): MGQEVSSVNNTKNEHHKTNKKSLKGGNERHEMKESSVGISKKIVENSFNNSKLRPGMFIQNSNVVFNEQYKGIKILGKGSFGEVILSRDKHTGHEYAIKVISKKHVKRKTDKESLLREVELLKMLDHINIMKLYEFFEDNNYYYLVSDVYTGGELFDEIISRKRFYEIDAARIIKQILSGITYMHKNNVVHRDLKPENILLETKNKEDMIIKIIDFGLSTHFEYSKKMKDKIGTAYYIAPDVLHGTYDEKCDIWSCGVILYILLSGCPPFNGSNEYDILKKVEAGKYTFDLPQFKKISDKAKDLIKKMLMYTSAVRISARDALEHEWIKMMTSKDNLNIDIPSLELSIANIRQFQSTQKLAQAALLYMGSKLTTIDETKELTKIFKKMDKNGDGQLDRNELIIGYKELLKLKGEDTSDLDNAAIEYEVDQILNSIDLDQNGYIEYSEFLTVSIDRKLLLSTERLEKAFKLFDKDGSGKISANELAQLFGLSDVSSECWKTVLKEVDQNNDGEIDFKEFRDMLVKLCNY
Sequence of Plasmodium falciparum protein kinase 6 (PK6, PF3D7_1337100) (Q8IDW1 1-305): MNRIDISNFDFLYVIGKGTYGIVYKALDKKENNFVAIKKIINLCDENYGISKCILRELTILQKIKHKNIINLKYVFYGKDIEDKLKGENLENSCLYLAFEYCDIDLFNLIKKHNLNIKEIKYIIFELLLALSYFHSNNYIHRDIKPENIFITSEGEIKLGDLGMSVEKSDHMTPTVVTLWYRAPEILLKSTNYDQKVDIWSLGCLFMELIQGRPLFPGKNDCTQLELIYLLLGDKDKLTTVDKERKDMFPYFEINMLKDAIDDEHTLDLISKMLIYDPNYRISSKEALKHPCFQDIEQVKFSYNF
Sequence of Protein kinase 7 (PK7), Plasmodium falciparum 3D7 (PF3D7_0213400) (Q7YTF7 1-343): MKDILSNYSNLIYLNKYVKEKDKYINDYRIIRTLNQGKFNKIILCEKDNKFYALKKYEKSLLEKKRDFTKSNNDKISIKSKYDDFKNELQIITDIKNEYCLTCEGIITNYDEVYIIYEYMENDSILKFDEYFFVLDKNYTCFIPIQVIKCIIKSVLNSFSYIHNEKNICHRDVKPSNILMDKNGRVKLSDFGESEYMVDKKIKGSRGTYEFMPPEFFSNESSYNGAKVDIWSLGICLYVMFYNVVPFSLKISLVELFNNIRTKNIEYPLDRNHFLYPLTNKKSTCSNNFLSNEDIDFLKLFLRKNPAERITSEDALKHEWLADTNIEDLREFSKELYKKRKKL
Sequence of L-lactate dehydrogenase (Plasmodium falciparum (isolate CDC / Honduras)) (Q27743 whole entry, looked up): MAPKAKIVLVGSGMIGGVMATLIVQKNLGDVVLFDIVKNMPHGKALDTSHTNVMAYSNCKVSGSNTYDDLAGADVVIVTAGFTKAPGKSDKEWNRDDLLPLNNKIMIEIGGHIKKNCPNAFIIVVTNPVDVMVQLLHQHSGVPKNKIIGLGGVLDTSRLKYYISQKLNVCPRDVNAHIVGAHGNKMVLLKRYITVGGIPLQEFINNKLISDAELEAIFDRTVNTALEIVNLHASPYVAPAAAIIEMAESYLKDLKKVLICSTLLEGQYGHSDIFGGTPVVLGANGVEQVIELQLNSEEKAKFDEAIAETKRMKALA
Sequence of Calcium-dependent protein kinase 1 (Plasmodium falciparum (isolate 3D7)) (P62344 whole entry, looked up): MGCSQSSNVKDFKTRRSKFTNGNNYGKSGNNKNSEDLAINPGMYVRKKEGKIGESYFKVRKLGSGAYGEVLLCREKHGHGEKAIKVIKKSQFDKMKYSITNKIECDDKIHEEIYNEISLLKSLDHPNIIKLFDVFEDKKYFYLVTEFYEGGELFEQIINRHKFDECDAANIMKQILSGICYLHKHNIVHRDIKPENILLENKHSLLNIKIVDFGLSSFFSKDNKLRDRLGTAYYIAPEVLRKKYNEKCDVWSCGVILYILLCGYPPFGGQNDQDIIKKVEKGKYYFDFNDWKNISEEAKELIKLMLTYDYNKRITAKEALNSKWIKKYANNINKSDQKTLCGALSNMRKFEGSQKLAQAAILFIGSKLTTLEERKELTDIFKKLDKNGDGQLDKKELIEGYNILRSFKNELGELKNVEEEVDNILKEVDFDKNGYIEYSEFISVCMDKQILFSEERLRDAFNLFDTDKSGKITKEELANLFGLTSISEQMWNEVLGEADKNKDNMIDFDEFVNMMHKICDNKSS

What is called inhibition is the relative decrease from the control value, in per cent. As to `CC(C)(C)NCCN(Cc1ccc(-c2ccc(C(F)(F)F)cc2)cc1)C(=O)Cn1c(SCc2ccc(F)cc2)nc(=O)c2c1CCC2`, the growth inhibition was 84% (active) in assay [1] and 97% (active) in assay [4]. In addition, the inhibition in assay [2] was 64% (active); in assay [3], 0%. In addition, the result in assay [5], in assay [6], in assay [7] and in assay [8] was inactive.
In the case of `CC1(C)N=C(N)N=C(N)N1c1ccc(Oc2ccccc2)cc1`, the values for the growth inhibition in assay [1] and in assay [4] were 3% and 98% (active), respectively. The inhibition in assay [2] was 13%; in assay [3], -6%. The outcome in assay [5], in assay [6], in assay [7] and in assay [8] was inactive.
Consider `CCOc1cc(Cc2cnc(N)nc2N)cc(OCC)c1OCC`, for which the values for the growth inhibition in assay [1] and in assay [4] were 0% and 97% (active), respectively. Further, the inhibition in assay [2] was -1%; in assay [3], 5%. The outcome in assay [5], in assay [6], in assay [7] and in assay [8] was inactive.
For the compound `O=C(Nc1ccc(Cn2ncc(N3CCCNCC3)c(Cl)c2=O)cc1)Nc1cc(C(F)(F)F)cc(C(F)(F)F)c1`, the growth inhibition in assay [1] is 29%; in assay [4], 100% (active). Further, the figures for the inhibition in assay [2] and in assay [3] were 25% and 3%, respectively. Moreover, the outcome in assay [5], in assay [6], in assay [7] and in assay [8] was inactive.
With `CCc1cc2c(Sc3nc4ccccc4[nH]3)ncnc2s1`, the growth inhibition in assay [1] is 98% (active); in assay [4], 97% (active). The inhibition in assay [2] was 6%; in assay [3], 2%. The outcome in assay [5], in assay [6], in assay [7] and in assay [8] was inactive.
Take `COC(=O)c1cccc(OCCNC2CCN(C[C@H](O)c3ccnc4ccc(OC)cc34)CC2)c1`: the growth inhibition is 96% (active) in assay [1] and 100% (active) in assay [4]. Moreover, the inhibition in assay [2] was -7%; in assay [3] it was -10%. For the same compound, the result in assay [5], in assay [6], in assay [7] and in assay [8] was inactive.
Turning to `Nc1nc(N)c2c(ccc3c2ccn3CCCC(F)(F)F)n1`, the growth inhibition in assay [1] was 34%; in assay [4] it was 97% (active). Also, the inhibition in assay [2] was 66% (active); in assay [3], 0%. Also, the result in assay [5], in assay [6], in assay [7] and in assay [8] was inactive.
Take `C=CCNC(=O)C(C)c1ccc2cc(OC)ccc2c1` (stereo not given): the growth inhibition in assay [1] was 90% (active); in assay [4], 92% (active). The values for the inhibition in assay [2] and in assay [3] were 4% and 1%, respectively. Also, the result in assay [5], in assay [6], in assay [7] and in assay [8] was inactive.
`O=C(NCc1cccc(F)c1)Nc1cccc(-c2cccc(-c3nc4ccc(C(F)(F)F)cc4[nH]3)c2)c1`: the growth inhibition in assay [1] was 32%; in assay [4], 93% (active). In addition, the inhibition is 55% (active) in assay [2] and -7% in assay [3]. Besides, the result in assay [5], in assay [6], in assay [7] and in assay [8] was inactive.
For `O=C(NCCN1CCCC1)N1CCCN(c2ncnc3cc(-c4ccc(F)cc4)sc23)CC1`, the growth inhibition in assay [1] was 19%; in assay [4], 81% (active). Also, the inhibition in assay [2] and in assay [3] was 5% in each case. Besides, the outcome in assay [5], in assay [6], in assay [7] and in assay [8] was inactive.
Consider `CC(=O)Nc1cccc(C(=O)Nc2ccc(-c3cccc(-c4nc5ccc(F)cc5[nH]4)c3)cc2)c1`, for which the growth inhibition in assay [1] is 8%; in assay [4], 96% (active). Further, the values for the inhibition in assay [2] and in assay [3] were 90% (active) and 0%, respectively. In addition, the outcome in assay [5], in assay [6], in assay [7] and in assay [8] was inactive.
On to `C=CCn1c(SCC(=O)Nc2cc(C)ccc2OC)nc2sc(C)cc2c1=O`, for which the results for the growth inhibition in assay [1] and in assay [4] were 86% (active) and 100% (active), respectively. The inhibition in assay [2] was 6%; in assay [3], -5%. Further, the result in assay [5], in assay [6], in assay [7] and in assay [8] was inactive.
In the case of `Cc1ccc(Nc2nc(C)cc(NCc3ccc(-n4ccnc4)cc3)n2)cc1`, the growth inhibition in assay [1] is 100% (active); in assay [4], 101% (active). Moreover, the inhibition is 33% in assay [2] and 1% in assay [3]. Moreover, the result in assay [5], in assay [6], in assay [7] and in assay [8] was inactive.
In the case of `Cc1ccc(NC(=O)c2ccc(Cl)cc2)cc1-c1ccc(C(=O)Nc2ccncc2)cc1`, the growth inhibition in assay [1] was 5%; in assay [4], 98% (active). Besides, the results for the inhibition in assay [2] and in assay [3] were 36% and 3%, respectively. Also, the result in assay [5], in assay [6], in assay [7] and in assay [8] was inactive.
Turning to `CCC(c1ccccc1)c1nn2c(-c3cccs3)nnc2s1` (stereo not given), the growth inhibition in assay [1] is 95% (active); in assay [4] it was 97% (active). The values for the inhibition in assay [2] and in assay [3] were 10% and -4%, respectively. In addition, the result in assay [5], in assay [6], in assay [7] and in assay [8] was inactive.
With `c1ccc(Oc2ccc(Nc3ccnc4cc(-c5cccc(CNCCN6CCOCC6)c5)ccc34)cc2)cc1`, the growth inhibition was 98% (active) in assay [1] and 102% (active) in assay [4]. The inhibition in assay [2] was 12%; in assay [3], 7%. Besides, the outcome in assay [5], in assay [6], in assay [7] and in assay [8] was inactive.
As for `O=c1cc(NCCCNCc2cccc(OC(F)(F)F)c2)[nH]c2ccccc12`, the growth inhibition in assay [1] is 72% (active); in assay [4], 97% (active). The figures for the inhibition in assay [2] and in assay [3] were -4% and -1%, respectively. Moreover, the result in assay [5], in assay [6], in assay [7] and in assay [8] was inactive.
As to `O=C(NCCc1ccccc1)N(Cc1ccccc1-c1cccc(CNCc2ccc3c(c2)OCO3)c1)C1CCN(Cc2ccccc2)CC1`, the values for the growth inhibition in assay [1] and in assay [4] were 77% (active) and 93% (active), respectively. Further, the inhibition in assay [2] was 29%; in assay [3], 5%. The outcome in assay [5], in assay [6], in assay [7] and in assay [8] was inactive.
Take `CC(=O)N(C)c1cccc(C(=O)Nc2cccc(-c3ccc(-c4nc5ccc(C(F)(F)F)cc5[nH]4)cc3)c2)c1`: the growth inhibition in assay [1] is 31%; in assay [4] it was 90% (active). Also, the inhibition in assay [2] was 63% (active); in assay [3] it was -2%. Also, the result in assay [5], in assay [6], in assay [7] and in assay [8] was inactive.
Take `CC(C)C[C@H](NC(=O)[C@H](Cc1ccccc1)N(C[C@H](Cc1ccccc1)NC(=O)OC(C)(C)C)C(=O)C(F)(F)F)C(=O)NC1CCN(Cc2ccccc2)CC1`: the growth inhibition in assay [1] was 82% (active); in assay [4], 92% (active). Moreover, the values for the inhibition in assay [2] and in assay [3] were 13% and -5%, respectively. Besides, the outcome in assay [5], in assay [6], in assay [7] and in assay [8] was inactive.
